Screening results (PubChem)
Spn PMK inh: blocks S. pneumoniae phosphomevalonate kinase. purified PMK, PK/LDH-coupled NADH absorbance 340 nm. inhibition, % at 10 µM. 65,000 compounds, 0.49% hits;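 active means top-ranked compounds by inhibition in the single 10 µM screen, taking a fixed number of the strongest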;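 further: 0% = full reaction with DMSO carrier and 100% = background rate without enzyme reaction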
MK inhibit: inhibitors of Streptococcus pneumoniae mevalonate kinase. AID 555. 65,000 compounds, 0.48% hits. purified MK, PK/LDH-coupled NADH absorbance 340 nm. inhibition, % at 10 µM;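 active means ranked among the strongest by inhibition in the single 10 µM screen, a fixed top-ranked set picked for dose follow-up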
A340 absorber: compound absorbs light at 340 nm | fold change at 10 µM | compound absorbance at 340 nm, fold over control | AID 708 | 65,000 tested, under 10 active;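 active means at 10 µM dose, initial 340 nm absorbance at least 2 fold that of control wells; inactive means change under 2 fold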;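 further: initial absorbance extrapolated from kinetic A340 decline of NADH oxidation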
Spn DPM-DC inh: S. pneumoniae DPM-DC inhibition; 65,000 compounds, 0.49% hits; purified DPM-DC, PK/LDH coupled NADH fluorescence; AID 556; calls only at 10 µM;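 active means the 320 compounds with the highest percent inhibition in the single-dose primary screen, excluding strongly autofluorescent ones, cut at about 32% in these data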;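 further: kinetic rate of NADH fluorescence loss reporting ADP formed by the decarboxylase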
Autofluor 339: intrinsic fluorescence of library compounds, ex339/em460 – biochemical, MLSMR library, data from DPM-DC assay, artefact control, profiling panel | compound autofluorescence, ex339/em460 nm, NADH buffer; stronger effect = higher value; 1 = no-compound wells, NADH background | fluorescence fold increase at 10 µM | 65,000 compounds, 5.5% hits | AID 709;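 active means at 10 µM, mean starting fluorescence two-fold or more over control wells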;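 further: signal is the first read of a kinetic run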
NADH enzymes: inhibition of NAD/NADH coupling enzymes, library profiling; IC50, µM (top dose mostly 10 µM), for inactives: at the highest dose inhibition; coupled PK/LDH NADH assays, four targets; AID 774; 65,000 compounds, 0.02% hits;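 active means single-dose screening hits from any of four coupled enzyme assays that gave an IC50 when retested across doses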;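 further: the DPM-DC format reads NADH fluorescence rather than 340 nm absorbance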
* marks the source's active call; other numbers are inactive results; i = inactive; ? = inconclusive; . = no result given; + = active, no number; [ ] = remark or other dose. An excerpt weighted towards active compounds, which were near 6.5% of everything screened.

SMILES	Spn PMK inh	MK inhibit	A340 absorber	Spn DPM-DC inh	Autofluor 339	NADH enzymes
CCCc1nc(N2CCCC2)c(C#N)c2c1CCCC2	0.0	20.0	1.03	i	2.06*	7.0%
CC(C)N=c1cc2n(-c3ccc(Cl)cc3)c3ccccc3nc-2cc1Nc1ccc(Cl)cc1	10.0	5.0	0.98	+	0.53	16.0%
COC(=O)C1(C)NC(=O)c2ccccc2N1 (stereo not given)	2.0	5.0	1.06	.	2.08*	4.0%
Cc1ccc(OCC(=O)Nc2ccc(O)c(-c3nc4ccccc4o3)c2)cc1	10.0	3.0	1.07	.	1.97	7.0%
c1ccc2c(c1)NC(c1ccncc1)n1c-2nc2ccccc21 (stereo not given)	2.0	6.0	1.07	i	1.52	5.0%
CCC(C)C(=O)Nc1nnc(-c2cccs2)s1 (stereo not given)	15.0	0.0	1.06	i	2.64*	10.0%
O=C(CN(Cc1ccccc1)C(=O)c1ccco1)NCc1ccc(F)cc1	1.0	5.0	0.99	i	1.1	2.0%
CCC(C)c1ccc2oc(-c3ccc(NC(=O)c4ncn[nH]4)cc3)nc2c1 (stereo not given)	0.0	11.0	1.16	.	3.61*	6.0%
CC(=O)C(C)Oc1cc(C)cc2oc(=O)c(C)c(C)c12 (stereo not given)	4.0	7.0	1.09	.	3.65*	6.0%
Cc1cccc(NC(=O)CCN2C(=O)C3C4C=CC(C4)C3C2=O)n1 (stereo not given)	3.0	0.0	1.02	i	1.12	1.0%
COc1ccc(NC(=O)c2nnn(Cc3ccc(SC)cc3)c2N)c(OC)c1	0.0	11.0	1.06	+	1.52	29.0%
COc1ccccc1CN(Cc1ccco1)S(=O)(=O)c1ccc(-n2cnnn2)c(OC)c1	2.0	4.0	1.01	i	1.19	2.0%
O=C(CSc1nnc(-c2ccco2)n1Cc1ccco1)N1CCOCC1	11.0	8.0	1.01	i	1.11	6.0%
CCOC(=O)c1cc2c(=O)n3cccc(C)c3nc2n(CCCOC)c1=NC(=O)c1cccnc1	29.0*	15.0	1.13	.	2.27*	13.9µM*[fluoresces]
C=CCn1cnc2c(c1=O)c1nc3ccccc3nc1n2/N=C/c1ccccn1	7.0	7.0	1.17	i	2.55*	12.0%
Cc1cc(NC(=O)C23CCC(C)(c4nc5cc(Cl)c(Cl)cc5nc42)C3(C)C)no1 (stereo not given)	3.0	0.0	0.99	i	1.01	1.0%
O=C(CSc1nc2ccccc2[nH]1)NCCCn1ccnc1	16.0	11.0	1.02	i	1.05	14.0%
COc1ccccc1CNC(=O)COc1ccccc1OC	3.0	6.0	1	i	1.1	4.0%
Cc1cc(N2CCN(C)CC2)nc2ccc(NC(=O)CCC(=O)NCc3ccco3)cc12	6.0	7.0	1.06	i	3.49*	13.0%
Cc1ccc2oc(-c3ccc(NC(=O)c4cccnc4)cc3)nc2c1	2.0	8.0	1.08	i	2.09*	3.0%
CC(C)Cc1cc(-c2ccco2)c(C#N)c(N)n1	10.0	7.0	1.11	.	2.2*	9.0%
Clc1ccc(-c2nnc3sc(-c4ccc(Br)o4)nn23)c(Cl)c1	10.0	10.0	1.06	i	1.77	7.0%
Cc1nc(SCn2nnc3ccccc3c2=O)c2c(C)c(C)sc2n1	9.0	0.0	1.02	i	1.09	3.0%
CCOC(=O)c1sc2nc(N3CCOCC3)c3c(c2c1N)CCN(C)C3	0.0	0.0	1.24	.	3.74*	0.0%
CCCc1nc(SCC(=O)NCc2ccc3c(c2)OCO3)c2c(=O)n(C)c(=O)n(C)c2n1	5.0	8.0	1.01	i	1.06	4.0%
SMILES	Spn PMK inh	MK inhibit	A340 absorber	Spn DPM-DC inh	Autofluor 339	NADH enzymes
Cc1ccc(-c2nc3ccccc3o2)cc1NC(=O)c1ccc2c(c1)OCO2	6.0	8.0	1.04	i	1.77	6.0%
Cn1c(Cc2ccccc2)nnc1SCC(=O)Nc1ccccc1N1CCOCC1	1.0	5.0	1.02	i	1.09	2.0%
O=C(CSc1nc2[nH]ncc2c(=O)n1-c1ccccc1Br)NCc1ccco1	11.0	8.0	0.99	i	1.02	3.0%
CCOc1cc2[nH]c(=O)n(CCCC(=O)NCc3ccco3)c(=O)c2cc1OCC	5.0	1.0	1.02	i	2.3*	6.0%
CCOC(=O)C1CCCN(c2ncnc3c2cnn3-c2cccc(C)c2)C1 (stereo not given)	15.0	0.0	1.01	i	1.07	5.0%
N#Cc1cc2c(=O)n3ccccc3nc2n(Cc2cccnc2)c1=N	0.0	0.0	1.05	i	1.27	0.0%
CCC(c1nnc(SCC(=O)Nc2nnc(-c3ccccc3)o2)n1Cc1ccccc1)N(C)C (stereo not given)	12.0	0.0	1.01	i	1.05	4.0%
COc1ccc2c(c1)OC1(C)CC2C(C(=O)c2ccccc2OC)C(=O)N1 (stereo not given)	28.0*	2.0	1.02	i	0.97	13.0%
CCCCn1c(SCC(=O)Nc2cccc(OC)c2)nc2ccc(N3CCOCC3)cc2c1=O	2.0	3.0	1.06	i	3.13*	3.0%
O=c1c2[nH]c3cccc(Cl)c3c2ncn1CCN1CCCCC1	4.0	9.0	1.02	i	1.62	4.0%
CNC(=O)c1cc2c(=O)n3cc(C)ccc3nc2n(C(C)C)c1=N	7.0	7.0	1.02	.	5.02*	7.0%
CCCCN(CCCC)CCn1cnc2c([nH]c3ccc(OC)cc32)c1=O	11.0	0.0	1.01	.	2.3*	2.0%
O=c1c2ccccc2nc2n1CCC2	23.0	86.0*	1.04	i	1.11	?
CC(=O)NC(CCS(C)(=O)=O)C(=O)Nc1ccc(Oc2ccccc2)cc1 (stereo not given)	13.0	0.0	1	i	1.05	4.0%
CC(=O)Nc1cc2c(cc1C(C)=O)OCCO2	5.0	0.0	1.07	.	3.59*	3.0%
COc1cc(NC(=O)c2cc3c(C)nc4ccccc4c3o2)cc(OC)c1OC	18.0	10.0	1.1	i	1.04	10.0%
CCOC(=O)N1CCN(c2ncnc3c2oc2nc(C)c4c(c23)CC(C)(C)OC4)CC1	3.0	5.0	1.04	i	1.21	3.0%
N#Cc1c(N)sc(=S)c2c1CCN(Cc1ccccc1)C2	29.0*	0.0	1.07	.	4.29*	15.0%
COc1cc(C2C(C#N)=C(C)NC3=C2C(=O)CC(C)(C)C3)ccc1OCCO (stereo not given)	12.0	4.0	1.08	i	1.3	5.0%
Cc1noc(C)c1COC(=O)c1ccc(-c2nc3ccccc3s2)s1	1.0	2.0	1.07	i	3.96*	1.0%
